Data: PubChem BioAssay AID1159580 (chemical genetic matrix, 2015)
Out of some 5,500 compounds screened, about 2,000 (36%) were called active. Not shown: some 18% with an inconclusive outcome. Cut-off read from the data, not from the text of the source: active = normalized growth mostly below about 0.91 (no sharp cut-off); inconclusive = no clear call, values can overlap the other calls; inactive = mostly above about 0.92. The list shows a part of the results.

Assay: chemical genetic growth profiling, strain panel (AID 1159580);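 note: tested at 20 µM; growth read once vehicle control cultures reached saturation at 30 °C; 1 = growth at the plate median or of vehicle wells; lower values mean less growth of the strain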
Conditions: growth OD

Measured: normalized growth

NC(=O)c1ccc([N+](=O)[O-])cc1Cl
inactive: S. cerevisiae deletion strains, locus YKL009W, strain mrt4, active compounds read low 0.977 | S. cerevisiae deletion strains, locus YKL068W, active compounds read low 0.977 | S. cerevisiae deletion strains, locus YKL085W, strain MDH1 (second series), active compounds read low 0.98 | S. cerevisiae deletion strains, locus YKL085W, strain MDH1, active compounds read low 0.98 | S. cerevisiae deletion strains, locus YKL160W, strain elf1, active compounds read low 1.03 | S. cerevisiae deletion strains, locus YKL190W, strain CNB1, active compounds read low 0.968 | S. cerevisiae deletion strains, locus YKR001C, strain vps1, active compounds read low 0.969 | S. cerevisiae deletion strains, locus YKR026C, strain gcn3, active compounds read low 0.981 | S. cerevisiae deletion strains, locus YKR091W, strain srl3, active compounds read low 0.977 | S. cerevisiae deletion strains, locus YLL001W, strain dnm1, active compounds read low 1 | S. cerevisiae deletion strains, locus YLL026W, active compounds read low 1.01 | S. cerevisiae deletion strains, locus YLL041C, strain sdh2, active compounds read low 0.982 | S. cerevisiae deletion strains, locus YLR027C, strain aat2, active compounds read low 1.01 | S. cerevisiae deletion strains, locus YLR039C, strain RIC1, active compounds read low 0.927 | S. cerevisiae deletion strains, locus YLR058C, strain SHM2, active compounds read low 0.963 | S. cerevisiae deletion strains, locus YLR102C, strain apc9, active compounds read low 0.971 | S. cerevisiae deletion strains, locus YLR113W, strain HOG1, active compounds read low 0.961 | S. cerevisiae deletion strains, locus YLR221C, strain rsa3, active compounds read low 0.956 | S. cerevisiae deletion strains, locus YLR258W, strain gsy2, active compounds read low 0.956 | S. cerevisiae deletion strains, locus YLR262C, strain YPT6 (second series), active compounds read low 0.991 | S. cerevisiae deletion strains, locus YLR262C, strain YPT6, active compounds read low 0.838 | S. cerevisiae deletion strains, locus YLR268W, strain sec22, active compounds read low 0.961 | S. cerevisiae deletion strains, locus YLR320W, strain mms22, active compounds read low 0.965 | S. cerevisiae deletion strains, locus YLR330W, strain CHS5, active compounds read low 0.98 | S. cerevisiae deletion strains, locus YLR342W, strain FKS1 (second series), active compounds read low 1 | S. cerevisiae deletion strains, locus YLR342W, strain FKS1, active compounds read low 1 | S. cerevisiae deletion strains, locus YLR357W, strain rsc2, active compounds read low 0.965 | S. cerevisiae deletion strains, locus YLR370C, strain arc18, active compounds read low 0.972 | S. cerevisiae deletion strains, locus YLR371W, strain rom2, active compounds read low 0.982 | S. cerevisiae deletion strains, locus YLR384C, strain iki3, active compounds read low 0.992 | S. cerevisiae deletion strains, locus YLR418C, strain cdc73, active compounds read low 0.949 | S. cerevisiae deletion strains, locus YML016C, strain PPZ1, active compounds read low 0.98 | S. cerevisiae deletion strains, locus YML032C, strain rad52, active compounds read low 0.999 | S. cerevisiae deletion strains, locus YML120C, strain ndi1, active compounds read low 1 | S. cerevisiae deletion strains, locus YML124C, strain tub3, active compounds read low 0.984 | S. cerevisiae deletion strains, locus YMR058W, strain fet3, active compounds read low 0.977 | S. cerevisiae deletion strains, locus YMR078C, strain ctf18, active compounds read low 0.977 | S. cerevisiae deletion strains, locus YMR125W, strain sto1, active compounds read low 0.973 | S. cerevisiae deletion strains, locus YMR129W, active compounds read low 0.975 | S. cerevisiae deletion strains, locus YMR205C, strain PFK2, active compounds read low 1.01 | S. cerevisiae deletion strains, locus YMR223W, strain ubp8, active compounds read low 0.988 | S. cerevisiae deletion strains, locus YMR231W, strain pep5, active compounds read low 0.98 | S. cerevisiae deletion strains, locus YMR263W, strain SAP30, active compounds read low 0.968 | S. cerevisiae deletion strains, locus YMR307W, strain GAS1, active compounds read low 0.891 | S. cerevisiae deletion strains, locus YNL067W, strain RPL9B, active compounds read low 0.969 | S. cerevisiae deletion strains, locus YNL071W, strain lat1, active compounds read low 0.974 | S. cerevisiae deletion strains, locus YNL128W, strain TEP1, active compounds read low 0.972 | S. cerevisiae deletion strains, locus YNL153C, strain GIM3, active compounds read low 0.964 | S. cerevisiae deletion strains, locus YNL183C, strain NPR1, active compounds read low 0.895 | S. cerevisiae deletion strains, locus YNL209W, strain ssb2, active compounds read low 0.964 | S. cerevisiae deletion strains, locus YNL233W, strain BNI4, active compounds read low 0.982 | S. cerevisiae deletion strains, locus YNL248C, strain rpa49, active compounds read low 0.931 | S. cerevisiae deletion strains, locus YNL250W, strain rad50, active compounds read low 0.971 | S. cerevisiae deletion strains, locus YNL271C, strain bni1, active compounds read low 0.981 | S. cerevisiae deletion strains, locus YNL298W, strain CLA4, active compounds read low 0.98 | S. cerevisiae deletion strains, locus YNL307C, strain MCK1, active compounds read low 0.989 | S. cerevisiae deletion strains, locus YNL322C, strain KRE1 (second series), active compounds read low 0.983 | S. cerevisiae deletion strains, locus YNL322C, strain KRE1, active compounds read low 0.981 | S. cerevisiae deletion strains, locus YNR049C, strain mso1, active compounds read low 0.97 | S. cerevisiae deletion strains, locus YNR052C, strain pop2, active compounds read low 0.978 | S. cerevisiae deletion strains, locus YOL006C, strain TOP1, active compounds read low 0.886 | S. cerevisiae deletion strains, locus YOL012C, strain htz1 0.79 | S. cerevisiae deletion strains, locus YOL147C, strain pex11, active compounds read low 0.98 | S. cerevisiae deletion strains, locus YOR001W, strain rrp6, active compounds read low 1 | S. cerevisiae deletion strains, locus YOR061W, strain CKA2, active compounds read low 0.951 | S. cerevisiae deletion strains, locus YOR069W, strain VPS5, active compounds read low 0.993 | S. cerevisiae deletion strains, locus YOR070C, strain gyp1, active compounds read low 0.972 | S. cerevisiae deletion strains, locus YOR080W, strain dia2, active compounds read low 0.999 | S. cerevisiae deletion strains, locus YOR083W, strain WHI5, active compounds read low 0.989 | S. cerevisiae deletion strains, locus YOR106W, strain vam3, active compounds read low 0.987 | S. cerevisiae deletion strains, locus YOR136W, strain idh2, active compounds read low 0.99 | S. cerevisiae deletion strains, locus YOR144C, strain elg1, active compounds read low 0.991 | S. cerevisiae deletion strains, locus YOR184W, strain ser1, active compounds read low 0.982 | S. cerevisiae deletion strains, locus YOR231W, strain MKK1, active compounds read low 0.956 | S. cerevisiae deletion strains, locus YOR265W, strain rbl2, active compounds read low 0.985 | S. cerevisiae deletion strains, locus YOR270C, strain vph1, active compounds read low 0.929 | S. cerevisiae deletion strains, locus YOR290C, strain snf2, active compounds read low 0.915 | S. cerevisiae deletion strains, locus YOR316C, strain cot1, active compounds read low 0.962 | S. cerevisiae deletion strains, locus YPL051W, strain arl3, active compounds read low 0.988 | S. cerevisiae deletion strains, locus YPL055C, strain LGE1, active compounds read low 0.941 | S. cerevisiae deletion strains, locus YPL078C, strain atp4, active compounds read low 1.02 | S. cerevisiae deletion strains, locus YPL106C, strain sse1, active compounds read low 0.957 | S. cerevisiae deletion strains, locus YPL240C, strain hsp82, active compounds read low 0.986 | S. cerevisiae deletion strains, locus YPL241C, strain CIN2, active compounds read low 1.01 | S. cerevisiae deletion strains, locus YPL256C, strain CLN2, active compounds read low 0.941 | S. cerevisiae deletion strains, locus YPR119W, strain clb2, active compounds read low 0.986 | S. cerevisiae deletion strains, locus YPR141C, strain kar3, active compounds read low 0.955 | S. cerevisiae deletion strains, locus YPR163C, strain tif3, active compounds read low 0.989 | S. cerevisiae deletion strains, locus YPR167C, strain met16, active compounds read low 0.962 | S. cerevisiae deletion strains, strain wtn01, active compounds read low 0.969 | S. cerevisiae strains, strain wild type, active compounds read low 0.981
